Reference: PubChem BioAssay (Tox21)
Results filed as inconclusive are left out. Activity calls are given as the source filed them. Calls come from the whole dose curve; as a rule, active = well fitted curve in the direction sought with a large enough effect in the repeat runs; inconclusive = weak or mixed curves; inactive = no such curve, though single readings can be large; an effect the other way counts as inactive or inconclusive.

How the values were obtained:
[1] = biological target: Cytochrome P450 2D6 (Homo sapiens) (UniProt P10635); experiment: Cytochrome P450 Family 2 Subfamily D Member 6 (CYP2D6) small molecule antagonists: luciferase reporter qHTS assay (AID 1671196); details: P450-Glo CYP2D6 enzyme assay, luciferin luminescence, 1 h; series mostly up to 115 µM; note: nearly all actives have a fitted effect of over 50% in size
Outline: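 Enzyme and proluciferin substrate were first combined with test chemical for 10 min at room temperature. Adding NADPH regeneration solution started a 1 h reaction, stopped with luciferin detection reagent and read by luminescence 20 min later.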

[2] = biological target: Cytochrome P450 2C19 (Homo sapiens) (UniProt P33261); experiment: Cytochrome P450 Family 2 Subfamily C Member 19 (CYP2C19) small molecule antagonists: luciferase reporter qHTS assay (AID 1671197); details: P450-Glo CYP2C19 enzyme, luciferin luminescence, 1 h; series mostly up to 52.9 µM; note: nearly all actives have a fitted effect of over 65% in size
Outline: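 CYP2C19 P450-Glo, 1536-well qHTS. Cpd + enzyme/proluciferin substrate 10 min RT; + NADPH regen, 37C 1 h; stop with luciferin detection reagent, 20 min RT, luminescence (RLU). Pos ctrl ketoconazole.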

[3] = biological target: Cytochrome P450 2C9 (Homo sapiens) (UniProt P11712); experiment: Cytochrome P450 Family 2 Subfamily C Member 9 (CYP2C9) small molecule antagonists: luciferase reporter qHTS assay (AID 1671198); details: P450-Glo CYP2C9 enzyme assay, luciferin luminescence; series mostly up to 115 µM; note: nearly all actives have a fitted effect of over 50% in size
Outline: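 Enzyme-substrate mix preincubated with compound 10 min at room temperature; reaction started with NADPH regeneration solution, 1 h 37C. Luminescent luciferin product read after 20 min detection reagent.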

[4] = biological target: Cytochrome P450 1A2 (Homo sapiens) (UniProt P05177); experiment: Cytochrome P450 Family 1 Subfamily A Member 2 (CYP1A2) small molecule antagonists: luciferase reporter qHTS assay (AID 1671199); details: P450-Glo CYP1A2 enzyme, luciferin luminescence, 1 h; series mostly up to 53 µM; note: nearly all actives have a fitted effect of over 50% in size
Outline: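 Compounds were incubated with CYP1A2 and a luminogenic proluciferin substrate for 10 min at room temperature before the reaction was started with NADPH regeneration solution. After 1 h, detection reagent was added and light output, proportional to CYP activity, was recorded.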

[5] = biological target: Cytochrome P450 3A4 (Homo sapiens) (UniProt P08684); experiment: Cytochrome P450 Family 3 Subfamily A Member 4 (CYP3A4) small molecule antagonists: luciferase reporter qHTS assay (AID 1671201); details: P450-Glo CYP3A4 enzyme, luciferin luminescence, 1 h; series mostly up to 115 µM; note: nearly all actives have a fitted effect of over 50% in size
Outline: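 Compounds in DMSO were pin-transferred onto CYP3A4 enzyme-substrate mix and held 10 min at room temperature. NADPH regenerating solution started the reaction for 1 h; luciferin detection reagent stopped it, and luminescence was read after 20 min.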

[6] = biological target: Voltage-gated inwardly rectifying potassium channel KCNH2 (Homo sapiens) (UniProt Q12809); experiment: Human Ether-a-go-go-Related Gene (hERG) channel small molecule antagonists: fluorescence cell-based qHTS assay (AID 1671200); details: hERG-U2OS cells, FluxOR thallium flux fluorescence; series mostly up to 76.8 µM; note: nearly all actives have a fitted effect of over 50% in size;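 for activity change, negative = inhibition: hERG-expressing U2OS cells given a thallium stimulus after FluxOR II dye loading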
Outline: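 Channel function was assessed by thallium flux. Cells seeded the previous day and kept at 37 C took up FluxOR II dye over 1 h in the dark at room temperature, then sat another 10 min before stimulation.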
% is set by controls: 0 for no effect and ±100 for the full control effect; potency is the fitted concentration of half-maximal effect.

Chain of Cytochrome P450 2C19 (Homo sapiens) (P33261 whole entry, looked up): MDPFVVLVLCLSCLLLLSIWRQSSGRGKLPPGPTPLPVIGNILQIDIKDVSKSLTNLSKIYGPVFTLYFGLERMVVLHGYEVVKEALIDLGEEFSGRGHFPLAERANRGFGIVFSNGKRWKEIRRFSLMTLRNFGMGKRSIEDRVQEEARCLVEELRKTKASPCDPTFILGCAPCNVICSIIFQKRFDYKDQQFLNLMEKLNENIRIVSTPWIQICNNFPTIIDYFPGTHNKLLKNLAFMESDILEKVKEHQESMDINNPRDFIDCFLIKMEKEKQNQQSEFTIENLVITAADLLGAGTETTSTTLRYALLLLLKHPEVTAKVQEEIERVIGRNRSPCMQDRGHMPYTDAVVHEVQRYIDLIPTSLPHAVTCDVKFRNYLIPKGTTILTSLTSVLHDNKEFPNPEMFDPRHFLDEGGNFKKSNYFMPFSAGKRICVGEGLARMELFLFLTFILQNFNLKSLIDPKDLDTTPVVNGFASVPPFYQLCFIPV
Chain of Cytochrome P450 3A4 (Homo sapiens) (P08684 whole entry, looked up): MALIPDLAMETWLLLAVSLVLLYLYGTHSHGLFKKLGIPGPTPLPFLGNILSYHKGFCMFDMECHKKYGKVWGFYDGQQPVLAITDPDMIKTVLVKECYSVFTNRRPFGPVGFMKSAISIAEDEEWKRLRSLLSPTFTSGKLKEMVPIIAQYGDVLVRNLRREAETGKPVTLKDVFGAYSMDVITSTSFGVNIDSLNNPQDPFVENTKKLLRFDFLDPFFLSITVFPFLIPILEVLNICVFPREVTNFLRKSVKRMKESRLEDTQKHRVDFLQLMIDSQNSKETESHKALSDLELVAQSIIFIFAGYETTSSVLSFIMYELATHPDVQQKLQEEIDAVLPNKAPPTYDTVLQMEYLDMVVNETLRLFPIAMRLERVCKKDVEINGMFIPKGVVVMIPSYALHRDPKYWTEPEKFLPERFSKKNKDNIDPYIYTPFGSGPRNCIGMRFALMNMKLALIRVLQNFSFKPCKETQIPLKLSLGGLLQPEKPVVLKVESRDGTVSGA
Chain of Cytochrome P450 1A2 (Homo sapiens) (P05177 whole entry, looked up): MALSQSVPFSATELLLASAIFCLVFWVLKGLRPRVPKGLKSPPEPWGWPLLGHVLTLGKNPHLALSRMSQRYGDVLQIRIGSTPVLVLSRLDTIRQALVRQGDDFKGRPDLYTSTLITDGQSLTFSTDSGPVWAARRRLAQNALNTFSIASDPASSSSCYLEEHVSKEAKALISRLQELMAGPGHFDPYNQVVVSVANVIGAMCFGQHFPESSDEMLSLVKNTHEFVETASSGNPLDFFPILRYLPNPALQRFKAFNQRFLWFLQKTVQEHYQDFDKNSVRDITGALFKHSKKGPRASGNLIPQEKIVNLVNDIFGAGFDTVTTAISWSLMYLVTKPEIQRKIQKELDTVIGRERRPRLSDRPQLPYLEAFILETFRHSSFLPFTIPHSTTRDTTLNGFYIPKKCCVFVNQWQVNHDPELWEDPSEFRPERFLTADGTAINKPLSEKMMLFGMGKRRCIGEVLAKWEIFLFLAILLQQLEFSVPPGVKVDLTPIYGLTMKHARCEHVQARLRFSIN
Chain of Voltage-gated inwardly rectifying potassium channel KCNH2 (Homo sapiens) (Q12809 whole entry, looked up): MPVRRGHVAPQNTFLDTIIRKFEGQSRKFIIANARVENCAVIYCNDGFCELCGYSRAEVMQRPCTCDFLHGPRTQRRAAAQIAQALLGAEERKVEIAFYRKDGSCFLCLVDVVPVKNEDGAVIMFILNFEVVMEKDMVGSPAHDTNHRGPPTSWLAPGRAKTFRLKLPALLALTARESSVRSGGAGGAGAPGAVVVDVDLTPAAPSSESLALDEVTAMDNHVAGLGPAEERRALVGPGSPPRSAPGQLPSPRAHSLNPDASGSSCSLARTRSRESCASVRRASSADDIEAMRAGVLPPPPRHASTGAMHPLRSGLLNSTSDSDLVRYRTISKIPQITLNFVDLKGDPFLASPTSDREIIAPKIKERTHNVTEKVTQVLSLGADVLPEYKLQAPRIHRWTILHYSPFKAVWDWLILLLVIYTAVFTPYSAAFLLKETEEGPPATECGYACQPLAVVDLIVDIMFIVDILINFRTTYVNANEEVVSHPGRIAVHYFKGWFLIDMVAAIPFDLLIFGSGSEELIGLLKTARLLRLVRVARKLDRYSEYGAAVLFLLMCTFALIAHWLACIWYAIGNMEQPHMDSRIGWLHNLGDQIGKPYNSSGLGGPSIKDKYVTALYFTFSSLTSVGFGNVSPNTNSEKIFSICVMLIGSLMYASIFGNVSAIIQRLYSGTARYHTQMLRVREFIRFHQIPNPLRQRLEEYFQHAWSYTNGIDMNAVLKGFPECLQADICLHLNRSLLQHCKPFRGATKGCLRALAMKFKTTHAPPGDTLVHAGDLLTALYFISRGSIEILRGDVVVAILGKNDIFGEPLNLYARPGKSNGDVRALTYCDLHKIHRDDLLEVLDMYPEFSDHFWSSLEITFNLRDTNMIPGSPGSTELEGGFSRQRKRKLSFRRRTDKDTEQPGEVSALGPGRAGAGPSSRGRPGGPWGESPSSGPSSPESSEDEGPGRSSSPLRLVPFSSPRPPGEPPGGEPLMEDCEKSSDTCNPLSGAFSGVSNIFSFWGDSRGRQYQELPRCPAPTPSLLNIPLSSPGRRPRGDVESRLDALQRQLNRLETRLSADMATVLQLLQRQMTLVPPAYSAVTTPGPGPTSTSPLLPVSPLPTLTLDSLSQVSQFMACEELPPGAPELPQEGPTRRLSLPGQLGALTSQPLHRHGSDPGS
Chain of Cytochrome P450 2D6 (Homo sapiens) (P10635 whole entry, looked up): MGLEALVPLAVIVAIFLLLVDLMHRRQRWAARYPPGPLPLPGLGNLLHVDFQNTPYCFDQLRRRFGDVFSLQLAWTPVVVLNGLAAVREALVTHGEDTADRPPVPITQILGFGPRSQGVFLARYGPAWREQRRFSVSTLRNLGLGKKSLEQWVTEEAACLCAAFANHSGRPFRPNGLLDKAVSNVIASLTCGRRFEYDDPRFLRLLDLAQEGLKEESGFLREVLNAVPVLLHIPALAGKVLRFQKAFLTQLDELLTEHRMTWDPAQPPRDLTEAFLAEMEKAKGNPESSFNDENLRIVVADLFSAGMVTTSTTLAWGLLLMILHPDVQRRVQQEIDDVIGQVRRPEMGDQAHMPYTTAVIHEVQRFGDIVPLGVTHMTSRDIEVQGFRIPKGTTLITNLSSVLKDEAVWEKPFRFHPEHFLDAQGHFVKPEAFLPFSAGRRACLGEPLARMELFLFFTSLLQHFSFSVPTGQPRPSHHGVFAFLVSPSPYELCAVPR
Chain of Cytochrome P450 2C9 (Homo sapiens) (P11712 whole entry, looked up): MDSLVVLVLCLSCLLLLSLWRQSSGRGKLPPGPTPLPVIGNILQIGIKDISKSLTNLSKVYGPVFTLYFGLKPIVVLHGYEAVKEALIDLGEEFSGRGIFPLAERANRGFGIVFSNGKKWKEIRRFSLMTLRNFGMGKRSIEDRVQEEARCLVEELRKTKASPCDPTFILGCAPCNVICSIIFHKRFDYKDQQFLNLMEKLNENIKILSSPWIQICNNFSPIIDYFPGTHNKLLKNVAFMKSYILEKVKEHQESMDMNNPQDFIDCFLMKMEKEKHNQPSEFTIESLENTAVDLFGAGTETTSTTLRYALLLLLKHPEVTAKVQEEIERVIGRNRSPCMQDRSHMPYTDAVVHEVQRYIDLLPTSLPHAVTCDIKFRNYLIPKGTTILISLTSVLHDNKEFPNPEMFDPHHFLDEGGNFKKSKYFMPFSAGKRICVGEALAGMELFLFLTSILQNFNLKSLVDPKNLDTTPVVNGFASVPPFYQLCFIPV

CC[N+](C)(C)c1cccc(O)c1
inactive: Potency [1] | Potency [2] | Potency [3] | Potency [4] | Potency [5]

O=[N+]([O-])c1ccc(F)cc1F
inactive: Potency [1] | Potency [2] | Potency [3] | Potency [5]

OCCOc1ccc(OCCO)cc1
inactive: Potency [1] | Potency [2] | Potency [3] | Potency [6] | Potency [5]

CC(NC(CCc1ccccc1)C(=O)O)C(=O)N1C(=O)N(C)CC1C(=O)O (stereo not drawn)
inactive: Potency [1] | Potency [2] | Potency [3] | Potency [4] | Potency [5]

CC/C=C\CC/C=C/C(OCC)OCC
active: Potency [2] 56.4 µM | Potency [3] 35.6 µM | Potency [5] 31.7 µM
inactive: Potency [1]

CN1CCCC1
inactive: Potency [1] | Potency [2] | Potency [3] | Potency [4] | Potency [5]

C=CCCCCCCCCC=O
inactive: Potency [1] | Potency [6]
active: Potency [2] 79.6 µM | Potency [3] 31.7 µM

CC(=O)CC(C)(C)C1CCCCC1
inactive: Potency [1] | Potency [2] | Potency [3] | Potency [6] | Potency [5]

CC/C=C\CC/C=C/CO
inactive: Potency [1] | Potency [2] | Potency [3] | Potency [5]

CN1N=C(C(N)=O)CCC1=O
inactive: Potency [1] | Potency [2] | Potency [3] | Potency [6] | Potency [5]

CCCCCCCCCCCCCC=O
inactive: activity change, negative = inhibition [2] -12.1% [at 10.5 µM] | activity change, negative = inhibition [3] -9.33% [at 10.5 µM] | activity change, negative = inhibition [6] -8.57% [at 6.97 µM] | activity change, negative = inhibition [5] -19.9% [at 10.5 µM]
active: Potency [1] 2.78 µM

CCC(C)S (stereo not drawn)
inactive: activity change, negative = inhibition [1] -10.7% [at 4.07 µM] | activity change, negative = inhibition [2] 8.24% [at 4.07 µM] | activity change, negative = inhibition [3] -9.04% [at 4.07 µM] | activity change, negative = inhibition [6] 1.71% [at 2.72 µM] | activity change, negative = inhibition [5] 2.72% [at 4.07 µM]

CCS(=O)(=O)c1ccc(OC)c(C(=O)OC)c1
inactive: Potency [1] | Potency [2] | Potency [3] | Potency [4] | Potency [5]

C=C(C)C(=O)OCCCCCCCC(C)C
inactive: Potency [1] | Potency [3] | Potency [6] | Potency [5]
active: Potency [2] 71.5 µM

NC(CSCC(=O)O)C(=O)O (stereo not drawn)
inactive: Potency [1] | Potency [2] | Potency [3] | Potency [6] | Potency [5]

CO[C@]12C[C@@H](COC(=O)c3cncc(Br)c3)CN(C)[C@@H]1Cc1cn(C)c3cccc2c13
active: Potency [1] 0.0692 µM | Potency [2] 2.45 µM | Potency [6] 1.07 µM
inactive: Potency [3]

C=COCC1CCC(CO)CC1 (stereo not drawn)
inactive: Potency [1] | Potency [2] | Potency [4] | Potency [6] | Potency [5]

OC1CCCCC1c1ccccc1 (stereo not drawn)
inactive: Potency [1] | Potency [4] | Potency [5]
active: Potency [2] 79.6 µM

Cc1ccc(C#N)cc1
active: Potency [2] 34.4 µM
inactive: Potency [1] | Potency [4] | Potency [6] | Potency [5]

N=C(N)c1ccc(OCCCOc2ccc(C(=N)N)cc2)cc1
inactive: Potency [1] | Potency [2] | Potency [4] | Potency [6] | Potency [5]

OC(CCN1CCCCC1)(c1ccccc1)C1CC2C=CC1C2 (stereo not drawn)
active: Potency [1] 0.776 µM
inactive: Potency [3] | Potency [4]

CC(C)NCCCC1(C(N)=O)c2ccccc2-c2ccccc21
inactive: Potency [2] | Potency [4] | Potency [6]
active: Potency [1] 2.45 µM

COC(=O)NN
inactive: Potency [1] | Potency [3] | Potency [4] | Potency [6] | Potency [5]

FC(F)OC(Cl)C(F)(F)F (stereo not drawn)
active: Potency [4] 39.9 µM
inactive: Potency [1] | Potency [3] | Potency [6] | Potency [5]

C=C1CC[C@H]2C[C@@H]1C2(C)C
inactive: Potency [1] | Potency [2] | Potency [4] | Potency [6] | Potency [5]

O=C(O)Cc1ccc(CCNS(=O)(=O)c2ccc(Cl)cc2)cc1
inactive: Potency [1] | Potency [2] | Potency [4] | Potency [6] | Potency [5]

O=C(c1ccccc1)C1CCCCC1
inactive: Potency [1] | Potency [6] | Potency [5]
active: Potency [2] 71 µM | Potency [4] 44.8 µM

CCCc1cc(C(N)=S)ccn1
inactive: Potency [1] | Potency [3] | Potency [4] | Potency [6] | Potency [5]

C[C@](N)(Cc1ccc(O)cc1)C(=O)O
inactive: activity change, negative = inhibition [1] -0.539% [at 10.5 µM] | activity change, negative = inhibition [2] -21.1% [at 10.5 µM] | activity change, negative = inhibition [4] 0.454% [at 10.5 µM] | activity change, negative = inhibition [6] 1.07% [at 6.97 µM] | activity change, negative = inhibition [5] -20.3% [at 10.5 µM]

NC(=O)c1ccc([N+](=O)[O-])cc1
inactive: Potency [1] | Potency [6] | Potency [5]
active: Potency [2] 79.3 µM | Potency [4] 39.8 µM

Nc1ccccc1S(=O)(=O)O
inactive: Potency [1] | Potency [2] | Potency [4] | Potency [6] | Potency [5]

CCCCNC(=O)NCCCC
active: Potency [2] 39.9 µM | Potency [4] 35.6 µM
inactive: Potency [1] | Potency [6] | Potency [5]

O=C1CCCC(=O)C1
inactive: Potency [1] | Potency [2] | Potency [6] | Potency [5]

O=C(O)COc1nn(Cc2ccccc2)c2ccccc12
inactive: Potency [1] | Potency [2] | Potency [4] | Potency [5]

O=C1CCCN1C1CCCCC1
active: Potency [1] 35.6 µM
inactive: Potency [3] | Potency [6] | Potency [5]
